The supplement of paper PMC5499739
Whole data set: some 16,000 sequences, median “Z-score” near -0.37, cut for the highest 2% near 3.1. The entries come from a sample that favours the highest values as a whole.

These sequences were tested on RBM10 RRM1-ZnF-RRM2 (GST-tagged construct) (assay: RNAcompete 7-mer binding Z-score; higher = stronger binding preference).
Description: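 RNAcompete: 20 pmol GST-tagged RBM10 RNA-binding constructs were incubated with a designed RNA pool of about 241,000 sequences up to 41 nt (1.5 nmol) on glutathione beads for 30 min at 4 °C and washed. Bound RNAs were identified by microarray hybridisation. Each RNA 7-mer is scored by a one-sided Z-score of its enrichment, computed over probes that contain the 7-mer within longer pool sequences.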

| Sequence | RNAcompete 7-mer binding Z-score |
| --- | --- |
| AGCGCUG | -0.0889 |
| GUCGUCC | -0.377 |
| GGAUCAA | 1.19 |
| AAAGGAA | 3.51 |
| ACCUCCG | -0.737 |
| UGCAACC | -0.504 |
| UGCAUAU | -0.49 |
| UGGAGGU | 3.02 |
| ACAGUUC | -0.672 |
| GUGUAAG | 1.28 |
| AGGGUUU | 2.4 |
| CUACUAU | -0.657 |
| AAGGUAA | 3.65 |
| UAGGGGU | 3.84 |
| UGUGGCC | 0.0459 |
| CAGGGUG | 2.84 |
| AAUGGGG | 4.38 |
| AGGAGGU | 2.71 |
| UGGGGCA | 3.52 |
| UAUAGGG | 2.76 |
| UGGGGUA | 3.36 |
| UCUGAUC | -0.876 |
| GCAGCGG | 2.14 |
| CAUGAGG | 1.35 |

| Sequence | RNAcompete 7-mer binding Z-score |
| --- | --- |
| CUAUGGG | 1.08 |
| CUGGGAU | 0.964 |
| GACCGAU | -0.479 |
| AACAGGG | 3.73 |
| GGAGCGA | 2.9 |
| AGGAUGC | 0.887 |
| AUGAGGC | 1.35 |
| UGGUAGC | 1.01 |
| GUAAGGG | 3.65 |
| GGGAUAG | 3.83 |
| ACUUCUU | -0.952 |
| GGGGGAU | 2.89 |
| UGUGGGU | 2.9 |
| UAACUAC | -0.551 |
| AGCUCAG | -0.486 |
| GCGUAGG | 2.21 |
| GAUGGAG | 3.16 |
| AUAUACC | -0.628 |
| AAGUGCG | 0.698 |
| AGGGGAA | 3.56 |
| GGUGGAG | 3.9 |
| GAUAGGA | 3.17 |
| CUGGGGG | 1.81 |
| GAGCGGG | 3.33 |

| Sequence | RNAcompete 7-mer binding Z-score |
| --- | --- |
| UGGGAUA | 2.85 |
| GAAGGAC | 2.8 |
| GGGGGGG | 2.58 |
| CACUUCC | -0.868 |
| CGCUUUC | -0.77 |
| UAGGGGG | 3.4 |
| AGGGGCG | 2.07 |
| UGAUGGU | 1.26 |
| GGAGUGG | 4.61 |
| CAGGAGA | 2.02 |
| AGUCCUC | -0.708 |
| UAACAGG | 1.14 |
| UUCGGGA | 0.734 |
| UUCCACA | -0.508 |
| CCGGGGA | 1.12 |
| GCGCGGC | 0.811 |
| ACGUAUA | -0.198 |
| GGGGGAG | 2.6 |
| AGUCUGU | -0.482 |
| UCAAGCU | -0.621 |
| UAGAGGG | 3.16 |
| UGUUUUU | -0.46 |
| AACCAGU | -0.235 |
| CAUUCUC | -0.857 |

| Sequence | RNAcompete 7-mer binding Z-score |
| --- | --- |
| GGACCGU | 0.0532 |
| CUGAAGG | 0.902 |
| GAAAAAG | 1.52 |
| GUUGCCG | -0.216 |
| GAUCGGA | 0.785 |
| GACGGGU | 2.37 |
| GAGCGGC | 1.42 |
| GUGGGGA | 4.25 |
| AAGUGGA | 3.2 |
| CCUACGG | -0.446 |
| GAUAUUG | 0.283 |
| ACUGCUA | -0.653 |
| AGGGUUG | 3.34 |
| CAGGGUC | 1.42 |
| UUGCGGU | -0.0161 |
| UCGGGGA | 1.7 |
| GGCUCAA | -0.122 |
| GCUCGUU | -0.577 |
| UAGAAGA | 0.348 |
| GUGGGAA | 3.49 |
| AAGAAGG | 3.81 |
| UUGGGGA | 2.27 |
| UUAGGGA | 2.36 |
| CGGUGGA | 2.27 |

| Sequence | RNAcompete 7-mer binding Z-score |
| --- | --- |
| AAGCGGU | 1.03 |
| GGUGGUC | 2.11 |
| GCAGGGG | 3.15 |
| CUCGAAG | -0.318 |
| UGAGGCA | 1.31 |
| AAAGGGA | 4.13 |
| AGAAUGG | 3.51 |
| GUAGGGC | 2.85 |
| CUUACAA | -0.785 |
| UAGGAGG | 2.94 |
| CACGGGA | 1.66 |
| UGGGAUG | 3.22 |
| GAGCCCC | -0.581 |
| GACGGGA | 2.3 |
| AGUGGGC | 2.96 |
| GAAAUCU | -0.46 |
| GGGGGUC | 2.06 |
| AGGGGGA | 2.14 |
| GGUAGGA | 3.37 |
| CAAAGAU | -0.282 |
| GGAUUGC | 0.88 |
